# Source: ChEMBL document CHEMBL2218924, “A broad activity screen in support of a chemogenomic map for kinase signalling research and drug discovery” (Biochem J, 2013)
# What was measured:
# [1] = biological target: Protein kinase C delta type (Homo sapiens) (UniProt Q05655); details: at 1 µM
# [2] = biological target: Protein kinase C delta type (Homo sapiens) (UniProt Q05655); details: at 10 µM
# [3] = biological target: Protein kinase C gamma type (Homo sapiens) (UniProt P05129); details: at 1 µM
# [4] = biological target: Protein kinase C gamma type (Homo sapiens) (UniProt P05129); details: at 10 µM
# [5] = biological target: Protein kinase C beta type (Homo sapiens) (UniProt P05771); details: at 10 µM
# [6] = biological target: T1, Protein kinase C epsilon type (Homo sapiens) (UniProt Q02156); details: at 10 µM
# T1 sequence (whole entry): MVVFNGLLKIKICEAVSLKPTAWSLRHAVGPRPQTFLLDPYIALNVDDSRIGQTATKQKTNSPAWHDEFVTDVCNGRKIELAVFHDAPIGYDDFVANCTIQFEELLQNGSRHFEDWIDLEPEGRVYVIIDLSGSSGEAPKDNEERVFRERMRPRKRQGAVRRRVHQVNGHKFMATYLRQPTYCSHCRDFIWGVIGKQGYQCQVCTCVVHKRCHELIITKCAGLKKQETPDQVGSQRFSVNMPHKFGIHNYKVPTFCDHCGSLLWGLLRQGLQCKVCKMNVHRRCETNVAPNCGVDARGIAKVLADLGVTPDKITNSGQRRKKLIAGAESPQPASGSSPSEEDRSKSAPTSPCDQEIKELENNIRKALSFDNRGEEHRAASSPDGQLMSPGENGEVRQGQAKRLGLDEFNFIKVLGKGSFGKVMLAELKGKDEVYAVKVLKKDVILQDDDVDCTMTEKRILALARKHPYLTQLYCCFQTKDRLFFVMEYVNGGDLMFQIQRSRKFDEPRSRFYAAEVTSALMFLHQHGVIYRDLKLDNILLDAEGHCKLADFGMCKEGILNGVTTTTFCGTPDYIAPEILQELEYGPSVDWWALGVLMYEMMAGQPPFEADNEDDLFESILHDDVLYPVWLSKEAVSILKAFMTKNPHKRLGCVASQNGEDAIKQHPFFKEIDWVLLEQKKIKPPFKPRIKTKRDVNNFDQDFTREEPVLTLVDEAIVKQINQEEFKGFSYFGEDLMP
# [7] = biological target: Protein kinase C beta type (Homo sapiens) (UniProt P05771); details: at 1 µM
# [8] = biological target: T1, Protein kinase C epsilon type (Homo sapiens); details: at 1 µM
# [9] = biological target: Protein kinase C beta type (Homo sapiens) (UniProt P05771); details: at 1 µM; remark: listed apart in the source
# [10] = biological target: Protein kinase C beta type (Homo sapiens) (UniProt P05771); details: at 10 µM; remark: listed apart in the source
# Sequence of Protein kinase C delta type (Homo sapiens) (Q05655 whole entry, looked up): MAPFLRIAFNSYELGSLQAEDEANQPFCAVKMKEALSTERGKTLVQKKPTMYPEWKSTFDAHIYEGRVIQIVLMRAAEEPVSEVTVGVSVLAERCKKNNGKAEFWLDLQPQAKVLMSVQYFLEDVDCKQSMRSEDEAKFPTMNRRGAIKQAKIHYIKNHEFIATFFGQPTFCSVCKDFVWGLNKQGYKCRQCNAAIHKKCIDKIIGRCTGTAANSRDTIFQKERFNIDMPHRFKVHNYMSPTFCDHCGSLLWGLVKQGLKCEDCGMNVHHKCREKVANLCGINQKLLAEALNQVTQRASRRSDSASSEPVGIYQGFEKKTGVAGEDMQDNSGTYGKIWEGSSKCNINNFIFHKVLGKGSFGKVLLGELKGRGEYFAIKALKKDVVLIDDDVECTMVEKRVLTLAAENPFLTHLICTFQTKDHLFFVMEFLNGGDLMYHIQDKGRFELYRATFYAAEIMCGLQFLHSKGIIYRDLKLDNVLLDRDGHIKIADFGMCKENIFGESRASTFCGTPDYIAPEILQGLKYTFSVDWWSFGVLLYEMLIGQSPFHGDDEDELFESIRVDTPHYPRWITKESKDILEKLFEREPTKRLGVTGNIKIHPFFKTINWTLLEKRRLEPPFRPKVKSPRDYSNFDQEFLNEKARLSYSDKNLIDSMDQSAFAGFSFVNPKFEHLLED
# Sequence of Protein kinase C beta type (Homo sapiens) (P05771 2-671 limits assumed): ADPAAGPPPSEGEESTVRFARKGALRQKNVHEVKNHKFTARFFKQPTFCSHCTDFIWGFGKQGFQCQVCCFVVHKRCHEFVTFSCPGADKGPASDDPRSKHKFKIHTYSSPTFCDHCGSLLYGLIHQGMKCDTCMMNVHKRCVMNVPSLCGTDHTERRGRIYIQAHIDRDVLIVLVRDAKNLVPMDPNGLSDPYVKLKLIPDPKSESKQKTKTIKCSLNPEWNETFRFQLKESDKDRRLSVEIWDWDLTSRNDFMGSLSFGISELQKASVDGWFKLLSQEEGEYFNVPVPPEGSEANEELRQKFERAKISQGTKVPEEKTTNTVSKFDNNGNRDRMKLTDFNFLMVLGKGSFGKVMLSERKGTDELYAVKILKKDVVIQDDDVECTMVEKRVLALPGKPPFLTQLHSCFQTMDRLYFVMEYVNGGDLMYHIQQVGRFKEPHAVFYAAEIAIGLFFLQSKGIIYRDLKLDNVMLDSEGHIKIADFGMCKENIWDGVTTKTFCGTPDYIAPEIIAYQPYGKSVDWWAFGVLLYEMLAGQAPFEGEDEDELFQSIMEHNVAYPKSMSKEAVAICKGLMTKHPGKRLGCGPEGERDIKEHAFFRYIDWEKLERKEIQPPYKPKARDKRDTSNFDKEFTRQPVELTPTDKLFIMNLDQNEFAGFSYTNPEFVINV
smiles,measurement,setting,value
Nc1n[nH]c2nc3ccccc3nc12,residual activity,[1],85%
same,residual activity,[2],68%
O=C1NC(=O)C(c2cn(CCCO)c3ncccc23)=C1c1cnccn1,residual activity,[3],92%
same,residual activity,[4],91%
same,residual activity,[1],97%
same,residual activity,[2],91%
N#Cc1c(NC(=O)c2cccc3ccccc23)sc2c1CCCC2,residual activity,[3],94%
O=S(=O)(NCCNC/C=C/c1ccc(Br)cc1)c1cccc2cnccc12,residual activity,[5],55%
same,residual activity,[4],38%
same,residual activity,[1],54%
same,residual activity,[2],11%
same,residual activity,[6],76%
Oc1cccc(-c2nc(N3CCOCC3)c3oc4ncccc4c3n2)c1,residual activity,[7],98%
same,residual activity,[1],94%
same,residual activity,[8],91%
same,residual activity,[6],99%
N#C/C(=C1/Nc2ccccc2S1)c1ccnc(NCCc2cccnc2)n1,residual activity,[9],125%
same,residual activity,[10],121%
same,residual activity,[3],95%
same,residual activity,[4],100%
